Screening data as filed in PubChem.
Hits are enriched below; roughly 5.9% of the tested compounds scored in any of these assays.
ALR inh – human ALR oxidase inhibition via reduced H2O2. P55789. purified ALR, DTT oxidation, H2O2 HRP-luminol luminescence. inhibition, % (concentration not given with the values). actives 3.8% (n = 290,000). AID 485317;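 active = mean replicate inhibition above about 79%, with every replicate also reaching it, limit read from the data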
Rtt109 Vps75 – C. albicans Rtt109 histone acetyltransferase inhibition | Q5AAJ8 | purified Rtt109/Vps75, ThioGlo CoA-SH fluorescence, 4 h | inhibition, % at 34.9 µM | actives 0.16% (n = 330,000);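 active = inhibition of at least 50% in every replicate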
PRMT1 inh – inhibitors of human PRMT1; recombinant PRMT1, activity-based probe fluorescence polarization; Q99873; actives 1.3% (n = 370,000); inhibition, % at 2.79 µM;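 active = inhibition above about 21% made by adding two undisclosed values, limit read from the data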
rCAG RNA binder – r(CAG) repeat RNA binding; actives 1.3% (n = 370,000); inhibition, % at 3 µM; AID 651821; TO-PRO-1 dye displacement fluorescence;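 active = inhibition above the plate cutoff, the mean of all test compounds on that plate plus 3 SD, cut at about 35% in these data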;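 note: 0% = DMSO alone and 100% = 100 µM mitoxantrone as full dye displacement; higher means more dye released from RNA so lower well fluorescence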
ABHD5-PLIN5 inh – ABHD5-PLIN5 protein interaction inhibition. Q00G26+Q8WTS1. inhibition, % at 4 µM. actives 0.78% (n = 360,000). Split G. princeps luciferase complementation, luminescence, 4 h;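 active = inhibition above the mean inhibition across every tested compound plus 3 SD, cut at about 22% in these data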;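 note: 0% = DMSO only wells and the 100% control is not disclosed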
Target sequence (Q00G26 whole entry, looked up): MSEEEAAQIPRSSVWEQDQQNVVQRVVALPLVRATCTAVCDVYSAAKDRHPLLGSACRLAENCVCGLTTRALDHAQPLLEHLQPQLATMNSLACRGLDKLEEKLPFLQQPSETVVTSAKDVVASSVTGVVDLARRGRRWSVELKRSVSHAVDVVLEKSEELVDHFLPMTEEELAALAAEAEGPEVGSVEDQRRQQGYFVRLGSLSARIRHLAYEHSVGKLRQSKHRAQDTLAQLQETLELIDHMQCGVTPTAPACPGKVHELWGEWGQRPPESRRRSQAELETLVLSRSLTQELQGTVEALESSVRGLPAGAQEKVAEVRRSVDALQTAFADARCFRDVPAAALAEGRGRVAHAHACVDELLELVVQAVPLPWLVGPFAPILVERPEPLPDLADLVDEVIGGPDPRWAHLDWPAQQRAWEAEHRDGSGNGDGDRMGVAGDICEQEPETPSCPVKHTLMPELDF
Target sequence (Q8WTS1 whole entry, looked up): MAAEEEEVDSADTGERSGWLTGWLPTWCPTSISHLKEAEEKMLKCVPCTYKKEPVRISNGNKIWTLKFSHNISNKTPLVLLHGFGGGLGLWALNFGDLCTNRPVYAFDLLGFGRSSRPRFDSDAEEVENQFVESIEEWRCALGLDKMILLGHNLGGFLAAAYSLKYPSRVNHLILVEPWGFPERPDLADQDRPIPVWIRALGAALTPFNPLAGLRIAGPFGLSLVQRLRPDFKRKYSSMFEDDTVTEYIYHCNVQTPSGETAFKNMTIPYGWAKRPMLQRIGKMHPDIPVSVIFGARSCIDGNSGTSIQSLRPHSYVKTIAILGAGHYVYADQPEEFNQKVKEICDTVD
LANA-H2A inh – blocks KSHV LANA binding to histone H2A/H2B. Q9QR71. cell-free LANA-H2A/H2B peptide, fluorescence polarization. inhibition, % (concentration not given with the values). actives 0.6% (n = 320,000); in the data active = inhibition mostly above about 10%, no sharp cut-off; inactive = mostly below about 6.7%
PRMT1 confirm – confirmation of human PRMT1 inhibitors; AID 687036; inhibition, % at 2.79 µM; shares compounds with PRMT1 inh; recombinant His-PRMT1, activity-based probe fluorescence polarization; actives 42% (n = 3,300);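 active = mean inhibition across replicates above the hit cutoff derived for the earlier primary screen, cut at about 22% in these data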
An asterisk follows results filed as active; ? = inconclusive; / = no result shown.

SMILES	ALR inh	Rtt109 Vps75	PRMT1 inh	rCAG RNA binder	ABHD5-PLIN5 inh	LANA-H2A inh	PRMT1 confirm
O=S(=O)(c1cccc2cccnc12)N1CCN(c2ccc(F)cc2)CC1	/	-8.0	0.5	-0.7	-0.9	4.2	/
CC(=O)Nc1ccc2sn(-c3ccccc3)c(=O)c2c1	/	/	76.8*	3.9	84.8*	/	89.5*
NC(=O)c1ccc(SCC(=O)OCC(=O)NC2CCCCCCC2)c([N+](=O)[O-])c1	/	-4.1	65.2*	8.1	-2.0	1.9	29.9*
Cc1cccc2cc3c(N)c(C(=O)N4CCOCC4)sc3nc12	6.3	10.5	36.2*	11.4	-10.1	2.1	12.0
COc1ccc(C=Nn2c(-c3ccc(F)cc3)n[nH]c2=S)c(OC)c1OC	/	/	30.4*	25.0	/	/	6.3
O=C(N/N=C\c1ccc([N+](=O)[O-])o1)c1cncc(Br)c1	-19.8	13.0	34.2*	22.0	-0.4	-4.5	5.5
Cc1cccc(/C=N/n2c(C3CCCCC3)n[nH]c2=S)c1	/	12.0	/	/	-3.4	-5.8	/
O=C1C=C(c2c(O)ccc3ccccc23)c2ccccc2C1=O	/	-2.0	40.9*	9.7	91.0*	/	39.7*
C/C=C\C=C\C(=O)N1CC2(CC(c3cccc(NC(=O)COc4ccc(Cl)cc4)c3)=NO2)C[C@H]1C(N)=O (stereo partly drawn)	-1.2	4.8	62.9*	22.3	3.6	-1.4	22.3*
CCC(=C(c1ccccc1)c1ccc(OCCN(C)C)cc1)c1ccccc1	/	/	2.1	4.2	-3.7	/	/
C[C@H](c1ccccc1)N1C[C@@H](COCc2ccccc2)Oc2cccc(F)c2S1(=O)=O	/	/	0.3	0.3	/	/	/
COCCN(Cc1ccccc1)C(=O)Cc1ccc(OC)c(S(=O)(=O)N2CCOCC2)c1	-6.5	-7.3	-2.1	-6.5	5.4	1.8	/
Cc1ccc(N2C(=O)CC(SCC(=O)Nc3ccc(S(N)(=O)=O)cc3)C2=O)cc1 (stereo not drawn)	98.8*	-74.0	53.4*	2.7	-9.3	1.9	66.2*
N#Cc1ccccc1N1CCN(C(=O)C2CCN(c3ncnc4c3sc3cccc(F)c34)CC2)CC1	/	/	-0.8	10.3	/	/	/
Cc1c(Cl)cccc1NC(=O)CSC(N)=O	99.1*	6.7	31.0*	-1.3	-7.2	-0.6	96.2*
CCOc1ccc(N2C(=O)CC(Sc3nnnn3-c3ccccc3)C2=O)cc1 (stereo not drawn)	/	4.5	76.4*	1.4	26.9*	/	43.4*
Cc1[nH]n(-c2ccccc2)c(=S)c1C=Nc1ccc([N+](=O)[O-])cc1	/	28.5	87.1*	5.2	-14.5	-6.3	96.1*
O=C(CC(Sc1ccccc1)c1cccs1)c1ccco1 (stereo not drawn)	/	5.9	80.3*	-2.6	-2.9	1.5	83.4*
Cc1cc(N2CCN(C(=O)OC(C)(C)C)C[C@H]2C)ccc1N1CC[C@@H](O)C1	/	/	61.0*	0.5	/	/	11.2
COc1ccc(-c2onc3ccc(Cl)cc23)cc1	-5.5	5.5	30.5*	7.8	3.3	3.6	13.1
COCCNC(=S)N(C)[C@H]1C[C@H]2c3[nH]c4c(-c5ccc6c(c5)OCO6)cccc4c3CCN2C(=O)[C@H]1[C@H](C)O	/	/	1.9	10.4	/	/	/
Cc1onc(-c2ccccc2Cl)c1C(=O)Nc1ccccc1C(N)=O	-9.6	-3.2	4.0	-1.0	0.1	-0.2	/
COc1ccc(S(=O)(=O)Nc2ccc(O)c(Sc3ncn[nH]3)c2)cc1	/	2.3	5.6	0.9	10.1	2.6	/
CCOc1ccccc1C=C1SC(=S)N(CC)C1=O	/	1.1	-0.6	1.6	-1.2	/	/
O=C1CCC(C(=O)Nc2cccc(S(=O)(=O)Nc3ccccc3F)c2)=NN1	-6.2	-0.2	31.3*	2.5	1.8	1.0	20.9
SMILES	ALR inh	Rtt109 Vps75	PRMT1 inh	rCAG RNA binder	ABHD5-PLIN5 inh	LANA-H2A inh	PRMT1 confirm
Oc1c(/C=N/c2ccccn2)sc2ccccc12	1.5	-6.9	25.1*	2.0	-3.6	-0.8	15.1
CC1(C)N=C(SCC(=O)Nc2ccc(Cl)cc2)C(c2ccc(Cl)cc2)=N1	/	?	28.4*	0.5	-22.1	-0.8	10.7
O=C1SC(SCc2ccccc2)=N/C1=C\c1ccco1	-14.0	1.8	41.6*	26.4	-4.2	-5.0	0.7
Cc1ccc(S(=O)(=O)Nc2nc3ccccc3nc2Nc2cccc(S(=O)(=O)N3CCCC3)c2)cc1	/	27.5	-2.5	20.9	2.0	8.8	/
O=C(Nc1ccccc1)N1CCc2scc[n+]2-c2ccccc21	-4.6	-5.9	55.9*	11.2	-3.9	1.6	18.6
Cc1ccc(SC[C@H](CC(C)C)N2CCN(CCc3ccccc3)CCC2=O)cc1	/	4.9	0.7	-4.5	3.6	/	/
O=C(NCc1n[nH]c(=S)n1-c1cccc(C(F)(F)F)c1)c1ccc(S(=O)(=O)N2CCCCC2)cc1	71.1	3.3	28.1*	21.3	-12.6	-3.3	7.6
Cc1ccc(C2CC(=O)N3CN(Cc4ccco4)CSC3=C2C#N)cc1 (stereo not drawn)	-10.6	2.8	39.2*	21.5	-22.9	4.0	4.0
Cc1nn(-c2ccccc2)c(N)c1Sc1ccc([N+](=O)[O-])cc1	40.4	11.5	9.8	-2.3	-3.7	1.0	/
Cc1ccc(S(=O)(=O)NCCCc2ccc3c(c2)[C@]2(CCC[C@@H](OCc4ccccc4)[C@@H]2NC(=O)CCc2ccccc2)C(=O)N3Cc2ccccc2)cc1	/	/	-4.0	11.3	/	/	/
O=c1c2cc([N+](=O)[O-])ccc2sn1-c1ccccc1	/	/	63.9*	0.9	-10.2	/	80.6*
COC(=O)C1(C(=O)OC)c2ncccc2N(S(=O)(=O)c2ccc(C)cc2)C1CC(=O)c1ccccc1 (stereo not drawn)	/	/	-2.7	1.6	4.5	/	/
COCc1cc(N2CCN(C(=O)OC(C)(C)C)C[C@H]2C)ccc1N1CC[C@H](O)C1	/	/	60.5*	6.2	/	/	1.4
c1csc(CNc2ncnc3ccc(-c4ccc5c(c4)OCO5)cc23)n1	/	/	1.6	/	/	/	/
Cc1cc(=O)c2c(o1)C(=O)c1occc1C2=O	/	8.4	36.0*	25.5	-21.3	/	26.1*
O=C(C1CCN(C2CC(=O)N(Cc3ccccc3)C2=O)CC1)N1CCCCCC1 (stereo not drawn)	/	-3.4	56.7*	-6.7	5.2	-6.1	1.8
Cn1c(N)c(C(=O)Nc2ccccc2)c(=O)[nH]c1=O	-11.3	/	-6.4	0.9	/	-1.7	/
CS(=O)(=O)c1cc([N+](=O)[O-])c(Sc2nc3ccccc3[nH]2)c([N+](=O)[O-])c1	-26.0	0.5	55.9*	7.0	48.3*	-0.2	70.2*
CC(C)CN1C(=O)C[C@]2(C(=O)N(C)c3ccc(NC(=O)C(F)(F)F)cc32)C1c1ccccc1 (stereo partly drawn)	/	/	-3.1	-0.6	/	/	/
CCn1c(SCC(=O)N(C)c2c(N)n(Cc3ccccc3)c(=O)[nH]c2=O)nc2ccccc21	-6.4	3.1	26.6*	-5.9	0.3	-0.4	27.0*
